Assay results reported in PubChem BioAssay AID1030 (National Center for Advancing Translational Sciences (NCATS), 2008).
Screen size: about 220,000 compounds; about 16,000 (7.3%) were called active. About 25% were inconclusive and are not listed. The call rests on the fitted dose curve; in most records, active means well fitted inhibition curve with a large enough effect (not every such curve was filed as active); inconclusive means small, poorly fitted or top-dose-only effect, or another doubt; inactive means no such curve, though single readings can be large or run the other way. What follows is part of a selection rich in actives, with near analogues and random picks from the rest. A call without a number means that no potency is given here.

The molecules below were run against Aldehyde dehydrogenase 1A1 (Homo sapiens) (UniProt P00352) (assay: qHTS Assay for Inhibitors of Aldehyde Dehydrogenase 1 (ALDH1A1)). Settings: Purified ALDH1A1, NADH fluorescence, propionaldehyde substrate; series mostly up to 75.3 µM.
Aldehyde dehydrogenase 1A1 (Homo sapiens), sequence (P00352 whole entry, looked up): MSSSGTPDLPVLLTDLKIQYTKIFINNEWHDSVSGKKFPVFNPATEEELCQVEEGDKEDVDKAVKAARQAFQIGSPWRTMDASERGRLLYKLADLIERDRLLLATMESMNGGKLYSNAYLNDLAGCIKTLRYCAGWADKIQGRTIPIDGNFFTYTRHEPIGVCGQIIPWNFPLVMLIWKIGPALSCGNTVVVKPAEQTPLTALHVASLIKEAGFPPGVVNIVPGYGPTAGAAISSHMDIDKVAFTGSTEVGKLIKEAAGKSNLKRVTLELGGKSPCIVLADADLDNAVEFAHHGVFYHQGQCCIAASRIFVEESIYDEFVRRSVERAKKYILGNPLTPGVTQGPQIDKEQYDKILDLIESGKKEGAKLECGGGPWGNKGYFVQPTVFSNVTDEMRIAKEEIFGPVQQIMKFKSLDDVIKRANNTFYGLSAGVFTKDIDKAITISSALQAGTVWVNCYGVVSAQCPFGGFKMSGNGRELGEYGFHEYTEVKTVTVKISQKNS
Potency means the concentration at half of the fitted maximal effect.

| Compound | Potency | activity, negative = inhibition |
| --- | --- | --- |
| CCc1ccc2c(c1)C(c1ccc([N+](=O)[O-])cc1)=NNC(c1ccccc1)=N2 | inactive | – |
| CCN(CC)S(=O)(=O)c1cccc(-c2n[nH]c(=S)n2/N=C/c2ccc(C(=O)OC)cc2)c1 | 22.4 µM (active) | – |
| CCCCOc1ccc(C(=O)NN2CCN(C)CC2)cc1 | inactive | – |
| COc1ccc(C(c2nnnn2Cc2cccs2)N2CCN(c3ccccc3)CC2)cc1OC (configuration not stated) | 2 µM (active) | – |
| Cn1c(NN)nc2sc3c(c2c1=O)CCC3 | inactive | – |
| Cc1cc(C)nc(NNC2=CC(=O)CC(C)(C)C2)n1 | 25.1 µM (active) | – |
| COC(=O)C(C)Sc1nc2c(c(=O)n(C)c(=O)n2C)n1Cc1cccc(C)c1 (configuration not stated) | 12.6 µM (active) | – |
| CC(C)(C)C1CCC(=NNC(=O)c2ccc(Br)o2)CC1 (configuration not stated) | inactive | – |
| CCN(CC)CCNS(=O)(=O)c1ccc(/C=C/C(=O)O)cc1 | inactive | – |
| Cc1ccc(S(=O)(=O)N(CC(=O)N2CCc3ccccc3C2)c2cccc(Cl)c2)cc1 | 0.562 µM (active) | – |
| CCCOC(=O)c1[nH]c2c(c1C)C(=O)CC(c1cccs1)C2 (configuration not stated) | inactive | – |
| CCC(C(=O)Nc1ccc(C(C)C)cc1)c1ccccc1 (configuration not stated) | inactive | – |
| Cc1nnc(SC(C(=O)Nc2cc(Cl)cc(Cl)c2)c2ccccc2)[nH]c1=O (configuration not stated) | inactive | – |
| CN(Cc1nc2ccc(F)cc2[nH]1)Cc1nc(CC2CC2)no1 | inactive | – |
| O=C(CSc1ncn[nH]1)Nc1nsc(-c2ccccc2)n1 | inactive | – |
| CC(C)CC[n+]1ccn(C2=C([O-])c3ccccc3C(=O)/C2=N\S(=O)(=O)c2ccccc2)c1 | 8.91 µM (active) | – |
| Cc1cccc(C(=O)NNC(=O)c2cccc([N+](=O)[O-])c2)c1 | inactive | – |
| CC1CCN(S(=O)(=O)c2ccc(S(=O)(=O)NCc3ccco3)cc2)CC1 | inactive | – |
| CCOC(=O)c1[nH]c2c(c1-c1ccccc1)C(=O)CC(c1ccc(Cl)cc1)C2 (configuration not stated) | inactive | – |
| Clc1ccc(-c2ncc3ccccn23)c(Cl)c1 | inactive | – |
| CN(C)/C=C(/C(=O)c1ccccc1Cl)S(C)(=O)=O | inactive | – |
| Cc1ccc(S(=O)(=O)NCC(=O)OCC(=O)N2CCc3ccccc32)cc1 | inactive | – |

| Compound | Potency | activity, negative = inhibition |
| --- | --- | --- |
| CC1CCCN(C(=O)Cn2c(=O)oc3ccccc32)C1 (configuration not stated) | inactive | – |
| COc1cc(C)c(S(=O)(=O)N2CCOCC2)c(C)c1C | inactive | – |
| COc1cc(OC)cc(-c2nnc(N(C)C(=O)c3ccncc3)s2)c1 | inactive | – |
| Cc1ccc(NC(=O)c2csc3c2CCCC3)cc1 | 20 µM (active) | – |
| Cc1nn(CC(=O)Nc2ccc(C#N)cc2)c(C)c1[N+](=O)[O-] | inactive | – |
| COCCCNC(=O)c1c(F)c(F)c(F)c(F)c1F | inactive | – |
| Cc1ccc(CN2CCC(N3CCC(C(=O)NCC4CCCO4)CC3)CC2)o1 (configuration not stated) | inactive | – |
| O=C(NNC(=S)NC1CCCCC1)c1ccccc1Cl | inactive | – |
| COc1cccc(-c2nc3n(n2)C(c2ccccc2Cl)C(C(N)=O)=C(C)N3)c1 (configuration not stated) | inactive | – |
| O=C(O)c1cccc(NC(=O)c2cc(-c3cccc(Cl)c3)nc3ccccc23)c1 | inactive | – |
| Cc1ccc(S(=O)(=O)/N=C(\N)c2ccc(F)cc2)cc1 | inactive | – |
| Cn1cccc1Cc1nnc(SCC(=O)NCCc2ccccc2)n1-c1ccc(F)cc1 | inactive | – |
| O=C1CC(Sc2ncn[nH]2)C(=O)N1c1ccccc1 (configuration not stated) | 1.12 µM (active) | – |
| CN(C)S(=O)(=O)Oc1ccccc1C(=O)Nc1ccccc1Cl | inactive | – |
| CCOc1ccc(N2C(=O)Nc3ccccc3C2(O)C(=O)NCc2ccco2)cc1 (configuration not stated) | inactive | – |
| CC(C)Oc1ccc(Cc2n[nH]c(=S)n2Cc2ccccc2)cc1Cl | inactive | – |
| NS(=O)(=O)c1ccc(NC(=O)/C=C/c2ccccc2Cl)cc1 | inactive | – |
| COc1ccc(-c2nc3c(c4c2C[C@H](c2ccccc2)OC4)CN(C(=O)c2ccco2)CC3)c(C)c1 | 1.78 µM (active) | – |
| O=C(Nc1ccccc1-c1ccccc1)c1cccs1 | inactive | – |
| COc1ccc(C(CC(=O)Nc2ccc(C)cc2)NC(=O)C(F)(F)F)cc1 (configuration not stated) | inactive | – |
| CC(=O)c1ccc(N2CCN(S(=O)(=O)c3c(C)[nH]c(=O)[nH]c3=O)CC2)cc1 | inactive | – |
| CCC1=C(C(=O)OC)C(c2cc(OC)ccc2OC)C(C#N)=C(N)O1 (configuration not stated) | 17.8 µM (active) | – |

| Compound | Potency | activity, negative = inhibition |
| --- | --- | --- |
| O=C(O)CCCCCNc1ncnc2ccc(Br)cc12 | inactive | – |
| CNc1[nH]ncc1[N+](=O)[O-] | inactive | – |
| C=CCn1c(SCc2csc(C)n2)nc2scc(-c3ccc(C)o3)c2c1=O | 22.4 µM (active) | – |
| COc1ccc(N2CCN(C(=O)C3CCN(S(=O)(=O)c4ccc(C)cc4)CC3)CC2)cc1 | inactive | – |
| C/C(=N\N)c1c(-c2ccccc2)c2cc(Br)ccc2[nH]c1=O | inactive | – |
| NC(=O)COc1ccc(C23CC4CC(CC(C4)C2)C3)cc1 | inactive | – |
| O=C(CCC(=O)N1CCN(S(=O)(=O)c2ccccc2)CC1)NC1CCCc2ccccc21 (configuration not stated) | inactive | – |
| O=C(Nc1ccc(S(=O)(=O)N2CCc3ccccc3C2)cc1)c1ccccc1 | inactive | – |
| C=CC1=C2C=C(C3CC3)N(C(CO)CO)C=C2C(=O)C(C)(OC(=O)c2ccco2)C1=O (configuration not stated) | – | -4.41% [at 13.5 µM] (inactive) |
| C/[N+]([O-])=C\c1ccc([N+](=O)[O-])o1 | inactive | – |
| O=C1N/C(=C/c2cccn2-c2ccccc2)C(=O)N1c1cccc(Cl)c1 | inactive | – |
| CCOC(=O)c1c(NC(=O)CCl)sc(C(=O)N(CC)CC)c1C | 10 µM (active) | – |
| COc1cccc(NC(=O)c2ccc(Cn3cc([N+](=O)[O-])cn3)o2)c1 | 14.1 µM (active) | – |
| CCOc1ccc(N(CC(=O)NCCc2ccc(OC)cc2)S(C)(=O)=O)cc1 | inactive | – |
| CCOC(=O)c1sc(/N=C/C2=C(O)CC(C)(C)CC2=O)c(C(=O)OCC)c1C | 11.2 µM (active) | – |
| COC(=O)c1ccc(NCC(=O)c2ccccc2)cc1 | 11.2 µM (active) | – |
| O=C(NCCc1ccc(F)cc1)c1n[nH]c2ccccc12 | inactive | – |
| CCN(CC)S(=O)(=O)c1ccc(N2CCOCC2)c(NC(=O)C2COc3ccccc3O2)c1 (configuration not stated) | inactive | – |
| CN(C(=O)COc1ncnc2c1cnn2-c1ccccc1)C1CCCCC1 | inactive | – |
| CCC1(C(=O)c2ccccc2)C(c2cccc([N+](=O)[O-])c2)C1(C(=O)OC)C(=O)OC (configuration not stated) | inactive | – |
| O=C(COc1ccccc1)Nc1ccc(N2CCN(C(=O)c3cccs3)CC2)cc1 | inactive | – |
| C=CCN(c1ccccc1C(=O)NCC(=O)OCC)S(=O)(=O)c1ccc(C)cc1 | inactive | – |

| Compound | Potency | activity, negative = inhibition |
| --- | --- | --- |
| CC(=O)N1CCN(S(=O)(=O)c2ccc(C)c([N+](=O)[O-])c2)C1C(C)C (configuration not stated) | inactive | – |
| CCOC(=O)/C(C#N)=C/c1ccc(OCC(=O)Nc2ccccc2)c(OC)c1 | inactive | – |
| CC(=O)NC(Cc1ccc(F)c(F)c1)C(=O)NC1CCN(c2nnnn2-c2ccccc2)CC1 (configuration not stated) | 3.16 µM (active) | – |
| Cc1cc(C(=O)OC(C)C(=O)Nc2cccc(S(=O)(=O)N3CCOCC3)c2)c(C)o1 (configuration not stated) | inactive | – |
| COc1ccc(C/C(N)=N/OC(=O)c2ccco2)cc1OC | inactive | – |
| Cc1c(NC(=S)Nc2ccccc2)c(=O)n(-c2ccccc2)n1C | inactive | – |
| O=C(NCC1CCN(Cc2ccccc2Cl)CC1)Nc1cccc(Cl)c1 | inactive | – |
| CCCSC1=C(C#N)C(c2ccccc2C)C(C(=O)OC)C(=O)N1 (configuration not stated) | inactive | – |
| O=C(Nc1ccc(S(=O)(=O)Nc2ncccn2)cc1)c1cncc(Br)c1 | inactive | – |
| CCOc1c(CNCc2ccc(C(=O)O)cc2)cccc1OC | inactive | – |
| Nc1nc(SCC(=O)N2CCN(S(=O)(=O)c3ccc(Cl)cc3)CC2)n[nH]1 | inactive | – |
| CC(C)C(=O)Nc1oc(-c2ccccc2)cc1C#N | inactive | – |
| O=c1cc(O)c(-c2cccc(C(F)(F)F)c2)c(Cl)[nH]1 | inactive | – |
| CCn1c(SCC(=O)N/N=C/C=C/c2ccccc2[N+](=O)[O-])nnc1-c1ccccc1 | 7.94 µM (active) | – |
| Cc1ccc(Cl)cc1-c1ccc(/C=N/n2cnnc2)o1 | inactive | – |
| CCN(CC(=O)NC1CCS(=O)(=O)C1)S(=O)(=O)c1ccccc1 (configuration not stated) | inactive | – |
| O=C(Oc1cccc(O)c1)C1CCCCC1 | inactive | – |
| Cn1c(SCc2c(F)cccc2Cl)nnc1-c1cnccn1 | 12.6 µM (active) | – |
| CCOc1ccc(C(=O)Nc2cccc(-c3ccc4nncn4n3)c2)cc1 | inactive | – |
| Cc1c(C(N)=O)sc2ncn(CCOc3ccccc3)c(=O)c12 | inactive | – |
| Cc1ccc(SCCC(=O)Nc2cc(C)on2)cc1 | inactive | – |
| Oc1ccc(N=Cc2sc3ccccc3c2Cl)cc1 | 15 µM (active) | – |

| Compound | Potency | activity, negative = inhibition |
| --- | --- | --- |
| CCOC(=O)C1=C(O)CSC1=Nc1cccc(Cl)c1 | inactive | – |
| COCC(C)NC(=O)COc1nncc2ccccc12 (configuration not stated) | inactive | – |
| CN(C)S(=O)(=O)c1cc(NC(=O)CN2C(=O)NC3(CCCc4ccccc43)C2=O)ccc1Cl (configuration not stated) | 12.6 µM (active) | – |
| CCOC(=O)C1(CCOc2ccccc2)CCN(C(=O)c2cncs2)CC1 | inactive | – |
| COc1ccc(/C=C(/NC(=O)c2ccc(C)cc2)c2nc3ccccc3[nH]2)cc1OC | inactive | – |
| COC(=O)c1ccc(NC(=O)Nc2ccc(C)cc2)cc1 | inactive | – |
| COc1ccccc1NC(=O)c1ccc(C)s1 | inactive | – |
| Cc1ccc(-c2noc(CSc3nnc(-c4cccs4)n3C)n2)cc1 | inactive | – |
| CC(C)Nc1nnc(SCC(=O)/C=C2\N(C)c3ccccc3C2(C)C)s1 | inactive | – |
| COn1c(-c2ccc(Cl)cc2Cl)nc2ncccc21 | inactive | – |
| O=c1c2ccccc2oc2nc3n(c(=O)c12)CCCS3 | 25.1 µM (active) | – |
| O=C(CSc1c2c(nc3ccc(Cl)cc13)CCCC2)NCc1ccco1 | inactive | – |
| O=C(Nc1cccnc1)c1cc2cc(Br)ccc2oc1=O | inactive | – |
| COCCn1c(=S)[nH]c2cc(C(=O)NCCc3ccc(OC)c(OC)c3)ccc2c1=O | inactive | – |
| CSc1nc(-c2ccco2)nn1C(=O)CCc1ccccc1 | inactive | – |
| COC(=O)c1sc(=S)n(-c2ccc(Cl)cc2)c1C | inactive | – |
| O=c1c(O)c(Br)ccc2c(Br)c(O)c(O)c(O)c12 | 8.91 µM (active) | – |
| O=C(NNC(=S)NCCCN1CCOCC1)c1ccncc1 | inactive | – |
| O=C1OCC2=C1C(c1ccccc1)CC(=O)N2c1cccc(F)c1 (configuration not stated) | inactive | – |
